Tests used:
[1] = target: Tyrosine-protein kinase Lck (Homo sapiens) (UniProt P06239); details: at 10 µM
[2] = target: Tyrosine-protein kinase Lck (Homo sapiens) (UniProt P06239); details: at 10 µM; remark: listed apart in the source
[3] = target: Tyrosine-protein kinase Lyn (Homo sapiens) (UniProt P07948); details: at 1 µM
[4] = target: Tyrosine-protein kinase Lyn (Homo sapiens) (UniProt P07948); details: at 10 µM
[5] = target: Mitogen-activated protein kinase 3 (Homo sapiens) (UniProt P27361); details: at 10 µM
[6] = target: MAP kinase-activated protein kinase 2 (Homo sapiens) (UniProt P49137); details: at 1 µM
[7] = target: MAP kinase-activated protein kinase 2 (Homo sapiens) (UniProt P49137); details: at 10 µM
[8] = target: Serine/threonine-protein kinase MARK1 (Homo sapiens) (UniProt Q9P0L2); details: at 1 µM
[9] = target: Serine/threonine-protein kinase MARK1 (Homo sapiens) (UniProt Q9P0L2); details: at 10 µM
[10] = target: Dual specificity mitogen-activated protein kinase kinase 1 (Homo sapiens) (UniProt Q02750); details: at 1 µM
[11] = target: Dual specificity mitogen-activated protein kinase kinase 1 (Homo sapiens) (UniProt Q02750); details: at 10 µM
[12] = target: Maternal embryonic leucine zipper kinase (Homo sapiens) (UniProt Q14680); details: at 1 µM
[13] = target: Maternal embryonic leucine zipper kinase (Homo sapiens) (UniProt Q14680); details: at 10 µM
[14] = target: Misshapen-like kinase 1 (Homo sapiens) (UniProt Q8N4C8); details: at 10 µM
[15] = target: Mitogen-activated protein kinase 3 (Homo sapiens) (UniProt P27361); details: at 1 µM
[16] = target: Tyrosine-protein kinase Lck (Homo sapiens) (UniProt P06239); details: at 1 µM
[17] = target: Mitogen-activated protein kinase 1 (Homo sapiens) (UniProt P28482); details: at 1 µM
[18] = target: Mitogen-activated protein kinase 1 (Homo sapiens) (UniProt P28482); details: at 10 µM
[19] = target: Misshapen-like kinase 1 (Homo sapiens) (UniProt Q8N4C8); details: at 1 µM
[20] = target: MAP kinase-activated protein kinase 3 (Homo sapiens) (UniProt Q16644); details: at 10 µM
Chain of MAP kinase-activated protein kinase 3 (Homo sapiens) (Q16644 whole entry, looked up): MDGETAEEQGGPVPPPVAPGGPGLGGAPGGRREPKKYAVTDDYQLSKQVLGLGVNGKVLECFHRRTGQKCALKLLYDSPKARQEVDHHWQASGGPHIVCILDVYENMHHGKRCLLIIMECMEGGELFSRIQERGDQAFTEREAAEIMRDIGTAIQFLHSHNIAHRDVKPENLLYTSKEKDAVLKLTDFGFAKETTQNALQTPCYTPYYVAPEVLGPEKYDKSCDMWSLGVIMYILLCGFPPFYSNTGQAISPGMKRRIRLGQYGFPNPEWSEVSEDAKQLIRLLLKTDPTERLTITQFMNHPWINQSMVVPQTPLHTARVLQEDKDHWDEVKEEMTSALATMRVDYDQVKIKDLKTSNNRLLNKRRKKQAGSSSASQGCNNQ

Chain of MAP kinase-activated protein kinase 2 (Homo sapiens) (P49137 whole entry, looked up): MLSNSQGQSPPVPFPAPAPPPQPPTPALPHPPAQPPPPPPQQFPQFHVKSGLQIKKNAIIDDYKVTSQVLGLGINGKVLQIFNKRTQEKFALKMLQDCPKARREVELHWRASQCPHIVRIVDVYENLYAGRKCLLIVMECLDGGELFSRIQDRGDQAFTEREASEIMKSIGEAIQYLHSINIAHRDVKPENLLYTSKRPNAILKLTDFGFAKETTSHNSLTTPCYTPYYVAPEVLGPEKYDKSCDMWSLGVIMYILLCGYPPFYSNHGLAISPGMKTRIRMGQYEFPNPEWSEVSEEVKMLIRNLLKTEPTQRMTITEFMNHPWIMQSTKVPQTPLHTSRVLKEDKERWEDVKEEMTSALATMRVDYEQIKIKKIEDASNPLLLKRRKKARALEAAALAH
Chain of Maternal embryonic leucine zipper kinase (Homo sapiens) (Q14680 whole entry, looked up): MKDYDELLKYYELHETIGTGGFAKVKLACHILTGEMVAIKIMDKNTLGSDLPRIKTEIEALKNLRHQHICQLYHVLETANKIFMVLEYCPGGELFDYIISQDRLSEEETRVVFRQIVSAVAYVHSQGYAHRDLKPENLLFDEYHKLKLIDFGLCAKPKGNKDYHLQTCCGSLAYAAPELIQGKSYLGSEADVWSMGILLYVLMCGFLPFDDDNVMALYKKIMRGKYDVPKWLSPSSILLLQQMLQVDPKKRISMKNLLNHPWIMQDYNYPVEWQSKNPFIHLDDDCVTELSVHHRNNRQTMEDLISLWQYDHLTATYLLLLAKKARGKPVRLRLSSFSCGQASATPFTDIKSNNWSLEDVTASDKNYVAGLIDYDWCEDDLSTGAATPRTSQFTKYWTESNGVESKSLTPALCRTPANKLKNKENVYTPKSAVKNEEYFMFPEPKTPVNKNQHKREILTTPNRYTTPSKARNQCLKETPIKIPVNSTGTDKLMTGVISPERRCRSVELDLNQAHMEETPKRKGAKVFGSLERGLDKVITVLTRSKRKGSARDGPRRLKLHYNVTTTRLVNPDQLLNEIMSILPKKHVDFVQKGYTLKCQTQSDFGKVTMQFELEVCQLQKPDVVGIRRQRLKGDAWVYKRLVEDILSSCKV
Chain of Dual specificity mitogen-activated protein kinase kinase 1 (Homo sapiens) (Q02750 whole entry): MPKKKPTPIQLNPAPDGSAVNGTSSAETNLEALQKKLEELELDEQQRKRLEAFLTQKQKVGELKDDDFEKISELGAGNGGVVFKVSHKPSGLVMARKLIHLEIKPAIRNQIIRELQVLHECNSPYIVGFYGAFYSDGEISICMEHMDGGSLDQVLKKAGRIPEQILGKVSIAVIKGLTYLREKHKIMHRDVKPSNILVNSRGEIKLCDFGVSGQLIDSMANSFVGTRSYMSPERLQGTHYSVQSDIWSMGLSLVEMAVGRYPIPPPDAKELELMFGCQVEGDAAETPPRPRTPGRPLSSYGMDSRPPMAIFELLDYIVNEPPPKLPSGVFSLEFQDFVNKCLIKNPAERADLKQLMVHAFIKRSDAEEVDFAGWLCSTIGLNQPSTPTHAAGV
Chain of Misshapen-like kinase 1 (Homo sapiens) (Q8N4C8 whole entry, looked up): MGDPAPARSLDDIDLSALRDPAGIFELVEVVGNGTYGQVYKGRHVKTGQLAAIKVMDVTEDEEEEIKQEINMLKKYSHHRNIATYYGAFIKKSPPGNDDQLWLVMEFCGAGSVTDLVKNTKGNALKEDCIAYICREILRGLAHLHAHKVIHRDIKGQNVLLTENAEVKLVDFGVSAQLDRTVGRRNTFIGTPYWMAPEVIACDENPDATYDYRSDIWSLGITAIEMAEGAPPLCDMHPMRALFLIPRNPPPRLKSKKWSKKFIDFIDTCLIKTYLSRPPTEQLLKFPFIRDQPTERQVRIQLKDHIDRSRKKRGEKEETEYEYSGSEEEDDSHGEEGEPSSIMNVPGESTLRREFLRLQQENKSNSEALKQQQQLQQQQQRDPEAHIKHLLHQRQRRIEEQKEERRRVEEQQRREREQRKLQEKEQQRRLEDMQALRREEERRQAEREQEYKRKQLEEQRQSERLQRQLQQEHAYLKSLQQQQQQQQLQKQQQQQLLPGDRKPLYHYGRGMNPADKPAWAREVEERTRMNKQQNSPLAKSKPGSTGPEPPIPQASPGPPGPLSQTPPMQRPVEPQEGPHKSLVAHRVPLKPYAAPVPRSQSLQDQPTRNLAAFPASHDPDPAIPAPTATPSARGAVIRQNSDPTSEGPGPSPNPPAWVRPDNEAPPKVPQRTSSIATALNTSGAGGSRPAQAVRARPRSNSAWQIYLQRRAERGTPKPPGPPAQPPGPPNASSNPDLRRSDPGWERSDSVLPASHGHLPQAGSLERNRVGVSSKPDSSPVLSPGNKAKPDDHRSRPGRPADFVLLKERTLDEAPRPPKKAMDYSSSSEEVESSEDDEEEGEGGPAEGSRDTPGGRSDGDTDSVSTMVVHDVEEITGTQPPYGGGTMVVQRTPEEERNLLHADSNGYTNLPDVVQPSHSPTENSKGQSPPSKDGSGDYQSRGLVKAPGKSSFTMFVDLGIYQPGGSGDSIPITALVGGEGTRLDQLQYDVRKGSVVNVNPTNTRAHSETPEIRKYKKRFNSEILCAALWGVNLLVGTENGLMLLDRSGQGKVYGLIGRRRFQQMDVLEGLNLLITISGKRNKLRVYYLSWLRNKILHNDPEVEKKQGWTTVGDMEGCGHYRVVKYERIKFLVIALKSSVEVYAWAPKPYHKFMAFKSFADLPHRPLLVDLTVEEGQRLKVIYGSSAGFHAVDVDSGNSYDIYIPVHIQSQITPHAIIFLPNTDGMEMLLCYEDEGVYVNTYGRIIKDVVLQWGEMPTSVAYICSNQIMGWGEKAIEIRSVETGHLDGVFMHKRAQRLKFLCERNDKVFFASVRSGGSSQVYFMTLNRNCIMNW
Chain of Serine/threonine-protein kinase MARK1 (Homo sapiens) (Q9P0L2 whole entry, looked up): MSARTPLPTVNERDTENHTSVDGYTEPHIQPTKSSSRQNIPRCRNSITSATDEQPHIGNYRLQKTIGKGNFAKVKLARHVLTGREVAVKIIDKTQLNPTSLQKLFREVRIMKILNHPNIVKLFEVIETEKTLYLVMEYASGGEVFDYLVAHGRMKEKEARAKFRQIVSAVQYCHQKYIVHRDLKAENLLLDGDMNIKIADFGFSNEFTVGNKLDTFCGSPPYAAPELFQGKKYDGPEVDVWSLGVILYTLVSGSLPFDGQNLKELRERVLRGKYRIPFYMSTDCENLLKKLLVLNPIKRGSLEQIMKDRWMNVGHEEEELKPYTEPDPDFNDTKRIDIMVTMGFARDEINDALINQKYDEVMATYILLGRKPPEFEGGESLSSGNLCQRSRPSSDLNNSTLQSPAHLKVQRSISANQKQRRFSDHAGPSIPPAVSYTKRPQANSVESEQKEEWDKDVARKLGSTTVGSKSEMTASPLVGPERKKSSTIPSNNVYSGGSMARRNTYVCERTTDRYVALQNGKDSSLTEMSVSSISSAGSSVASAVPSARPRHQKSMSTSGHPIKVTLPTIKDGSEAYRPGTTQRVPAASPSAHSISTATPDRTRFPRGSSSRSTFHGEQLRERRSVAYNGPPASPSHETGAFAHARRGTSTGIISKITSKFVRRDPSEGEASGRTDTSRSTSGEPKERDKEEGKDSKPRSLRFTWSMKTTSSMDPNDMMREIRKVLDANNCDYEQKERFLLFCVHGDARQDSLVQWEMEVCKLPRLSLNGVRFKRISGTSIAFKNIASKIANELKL
Chain of Mitogen-activated protein kinase 1 (Homo sapiens) (P28482 whole entry): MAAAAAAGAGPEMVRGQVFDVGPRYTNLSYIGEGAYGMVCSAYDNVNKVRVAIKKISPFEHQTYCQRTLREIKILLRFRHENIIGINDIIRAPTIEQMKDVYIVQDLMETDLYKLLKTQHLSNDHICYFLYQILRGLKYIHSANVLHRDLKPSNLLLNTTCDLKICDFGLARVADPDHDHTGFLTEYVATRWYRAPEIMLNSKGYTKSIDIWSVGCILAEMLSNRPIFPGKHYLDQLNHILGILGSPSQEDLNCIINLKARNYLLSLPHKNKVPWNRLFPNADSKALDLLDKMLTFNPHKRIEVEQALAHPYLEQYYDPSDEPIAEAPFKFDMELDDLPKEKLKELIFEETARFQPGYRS
Chain of Tyrosine-protein kinase Lck (Homo sapiens) (P06239 2-509 limits assumed): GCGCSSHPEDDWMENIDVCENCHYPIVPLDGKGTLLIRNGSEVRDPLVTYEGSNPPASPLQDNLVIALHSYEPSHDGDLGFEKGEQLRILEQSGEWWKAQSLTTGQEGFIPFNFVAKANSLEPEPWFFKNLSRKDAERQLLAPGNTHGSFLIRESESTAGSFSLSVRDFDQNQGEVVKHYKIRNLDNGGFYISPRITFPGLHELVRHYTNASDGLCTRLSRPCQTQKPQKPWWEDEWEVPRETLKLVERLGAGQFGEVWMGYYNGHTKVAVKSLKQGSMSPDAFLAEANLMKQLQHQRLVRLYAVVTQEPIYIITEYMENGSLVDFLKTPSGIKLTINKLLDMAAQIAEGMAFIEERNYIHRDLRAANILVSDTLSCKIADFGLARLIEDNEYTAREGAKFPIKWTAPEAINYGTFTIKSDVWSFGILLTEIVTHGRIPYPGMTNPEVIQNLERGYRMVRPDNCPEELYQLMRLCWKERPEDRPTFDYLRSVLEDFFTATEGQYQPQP

SMILES	residual activity [1] [%]	residual activity [2] [%]	residual activity [3] [%]	residual activity [4] [%]	residual activity [5] [%]	residual activity [6] [%]	residual activity [7] [%]	residual activity [8] [%]	residual activity [9] [%]	residual activity [10] [%]	residual activity [11] [%]	residual activity [12] [%]	residual activity [13] [%]	residual activity [14] [%]	residual activity [15] [%]	residual activity [16] [%]	residual activity [17] [%]	residual activity [18] [%]	residual activity [19] [%]	residual activity [20] [%]
O=C1NC(=O)C(c2c[nH]c3ccccc23)=C1c1c[nH]c2ccccc12	37	41	82	32	61	98	79	81	37	34	7	80	27	41	–	–	–	–	–	–
CC(C)N(CCC(=O)c1ccc2ccccc2c1)Cc1ccccc1	77	–	–	–	76	–	–	73	75	–	–	75	87	–	85	–	–	–	–	–
O=C(CCCc1ccc(-c2ccccc2F)cc1)Nc1ccc(O)cc1	58	88	97	85	88	95	76	102	94	103	111	100	77	102	100	99	106	92	111	–
CC(C)(C)n1nc(Cc2cccc3ccccc23)c2c(N)ncnc21	6	12	10	1	51	–	–	91	80	94	63	72	30	26	78	44	81	41	86	90
O=C1Nc2ccccc2/C1=C\c1c(Cl)[nH]c2ccccc12	48	55	–	62	–	–	–	–	74	–	–	77	30	–	–	–	121	–	–	85
Nc1nc(Nc2ccc(S(N)(=O)=O)cc2)nn1C(=O)c1c(F)cccc1F	29	18	40	11	–	–	–	–	–	73	64	–	–	80	102	66	–	–	107	–
O=c1cc(N2CCNCC2)oc2c(-c3ccccc3)cccc12	85	88	–	71	87	94	85	82	89	99	89	80	78	99	86	92	101	–	104	89
CN([C@@H](Cc1ccc(OS(=O)(=O)c2cccc3cnccc23)cc1)C(=O)N1CCN(c2ccccc2)CC1)S(=O)(=O)c1cccc2cnccc12	–	–	78	59	–	–	–	99	98	–	–	–	–	–	–	113	–	–	–	78
CCOC(=O)c1c(C)[nH]c(/C=C2\C(=O)Nc3ccccc32)c1C	–	–	50	26	91	–	–	89	87	–	–	77	97	75	81	–	100	96	86	95
O=C1NC(=O)C(c2cn(CCCO)c3ncccc23)=C1c1cnccn1	–	–	78	70	–	93	93	81	79	–	–	78	68	–	–	–	–	–	–	100
N#C/C(=C\c1ccc(O)c(O)c1)C(=O)NCc1ccccc1	–	–	–	70	65	85	77	85	88	–	–	80	72	84	77	–	–	–	–	–
CCN1/C(=C/C(C)=O)Sc2ccc(OC)cc21	–	–	49	37	–	–	–	67	65	–	–	–	–	–	–	–	–	–	–	–
Cn1sc(=O)n(Cc2ccccc2)c1=O	–	–	82	92	92	72	93	76	70	96	–	88	65	91	83	–	95	92	96	–
Cc1cc(C)c(/C=C2\C(=O)Nc3ccccc32)[nH]1	–	–	46	8	–	100	103	65	20	41	31	–	–	58	–	–	98	101	71	101
N#C/C(=C1/Nc2ccccc2S1)c1ccnc(NCCc2cccnc2)n1	–	–	–	15	–	–	–	–	–	–	–	74	50	72	–	–	–	–	96	68
Fc1ccc(-c2nc3n(c2-c2ccncc2)CCS3)cc1	–	75	98	74	92	–	–	–	–	–	–	89	82	67	138	–	–	–	96	100
CC(C)[C@H](CO)Nc1nc(Nc2cc(N)cc(Cl)c2)c2ncn(C(C)C)c2n1	–	–	9	-1	82	89	117	92	38	–	–	–	–	73	91	–	–	66	–	–

Source: ChEMBL document CHEMBL2218924, “A broad activity screen in support of a chemogenomic map for kinase signalling research and drug discovery” (Biochem J, 2013)
